Source: PubChem (several laboratories)
Hits are enriched below; roughly 9.7% of the tested compounds scored in any of these assays.
Autofluor 339: intrinsic fluorescence of library compounds, ex339/em460 – biochemical, MLSMR library, data from DPM-DC assay, artefact control, profiling panel. compound autofluorescence, ex339/em460 nm, NADH buffer; hits give high values; 1 = no-compound wells, NADH background. fluorescence fold increase at 10 µM. 65,000 tested, 5.5% active. AID 709, 2007;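 active means at 10 µM, mean starting fluorescence two-fold or more over control wells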;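 further: signal is the first read of a kinetic run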
M1 antagonist: antagonists of rat M1 muscarinic receptor; Muscarinic acetylcholine receptor M1 (Rattus norvegicus), P08482; CHO-M1 cells, Fluo-4 calcium, ACh EC80 antagonist mode; hits give low values; B-score at 10 µM; AID 628, 2007; 64,000 tested, 3.4% active;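 active means calcium fluorescence response, raw or row-and-column corrected B-score, differing from the plate sample mean either way at a set confidence level, mostly lower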
Target sequence (P08482 whole entry, looked up): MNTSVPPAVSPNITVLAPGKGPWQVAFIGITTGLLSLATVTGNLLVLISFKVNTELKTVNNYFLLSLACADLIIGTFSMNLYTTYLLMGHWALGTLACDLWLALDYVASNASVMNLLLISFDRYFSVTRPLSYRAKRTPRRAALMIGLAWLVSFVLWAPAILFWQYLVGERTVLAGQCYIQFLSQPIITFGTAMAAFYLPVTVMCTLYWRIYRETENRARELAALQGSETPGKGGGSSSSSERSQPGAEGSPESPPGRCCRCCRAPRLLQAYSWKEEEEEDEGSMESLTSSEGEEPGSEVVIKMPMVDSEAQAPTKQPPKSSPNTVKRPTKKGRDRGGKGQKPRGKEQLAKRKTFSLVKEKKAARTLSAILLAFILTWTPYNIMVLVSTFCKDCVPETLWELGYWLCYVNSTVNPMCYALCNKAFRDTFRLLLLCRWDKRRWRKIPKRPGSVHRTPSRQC
WNV NS2B-NS3 inh: inhibitors of WNV NS2B-NS3 protease, primary screen, biochemical, fluorogenic substrate. fluorogenic substrate Ex360/Em465; hits give low values. z-score (concentration not given with the values). 65,000 tested, 0.18% active; in the data active means z-score below about -3
A340 absorber: compound light absorbance at 340 nm, profiling panel, artefact control, biochemical, MLSMR library, data from PS, PMK, MK assays; compound absorbance at 340 nm, fold over control; fold change at 10 µM; 65,000 tested, under 10 active; AID 708, 2007;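 active means at 10 µM dose, initial 340 nm absorbance at least 2 fold that of control wells; inactive means change under 2 fold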;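 further: initial absorbance extrapolated from kinetic A340 decline of NADH oxidation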
BAP1 block: inhibitors of BAP1 deubiquitinase, primary screen, biochemical, Ub-AMC fluorescence, kinetic | 72,000 tested, 0.48% active | recombinant BAP1, Ub-AMC hydrolysis fluorescence kinetic; hits give low values | calls only at 20 µM | Ubiquitin carboxyl-terminal hydrolase BAP1 (Homo sapiens), Q92560 | AID 436, 2006;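 active means activity remaining at or below 50% of control, provided the compound also passes the data quality filters; inactive means the rest, including low values that fail the filters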;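 further: 100% = DMSO wells rate and 0% = substrate alone blank rate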
M1 agonist: M1 muscarinic receptor agonists, primary screen, CHO-M1 cells, Fluo-4 calcium, agonist mode; 64,000 tested, 3% active; Muscarinic acetylcholine receptor M1; B-score at 10 µM; Fluo-4 calcium fluorescence; hits give high values;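 active means fluorescence rise, raw or as B-score row- and column-corrected plate score, outside the 99.7% band of its plate's samples, either direction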
M1 ag confirm: rat M1 muscarinic receptor agonists, confirmation, CHO-M1 cells, Fluo-4 calcium, duplicate retest. fluorescence change (max-min) at 10 µM. shares compounds with M1 agonist. 1,700 tested, 19% active. Fluo-4 calcium fluorescence, agonist mode; actives lie on both sides;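 active means fluorescence change differs from the solvent-only DMSO control mean at a set confidence level in both duplicate runs; inconclusive means differs from solvent-only control mean in just one of two runs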;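 further: an EC20 dose of acetylcholine follows compound addition during the same imaging run; raw fluorescence intensity difference in instrument units with no normalization to controls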
M4 agonist ctr: agonist activity at rat M4 receptor, confirmation, counter-screen for M1 allosteric modulator project, cell-based, agonist mode | shares compounds with M1 agonist | CHO M4/Gqi5 cells, Fluo-4 calcium fluorescence; actives lie on both sides | fluorescence change (max-min) at 10 µM | 1,700 tested, 9% active;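 active means fluorescence change differing from the plate's solvent-only control wells at 99.7% confidence in both duplicates, whether higher or lower; inconclusive means differs from solvent controls in only one of two duplicates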
* = called active by the depositor; i = inactive; ? = inconclusive; · = no result given.

SMILES | Autofluor 339 | M1 antagonist | WNV NS2B-NS3 inh | A340 absorber | BAP1 block | M1 agonist | M1 ag confirm | M4 agonist ctr
O=C(Cn1cnc([N+](=O)[O-])n1)Nc1cccc(Cl)c1 | · | · | · | · | i | · | · | ·
Cc1ccc(C)c(OCC(O)CN2C(C)CCCC2C)c1 (stereo not given) | 1.02 | -1.46* | 0.48 | 1.01 | i | 2.52* | -29.2* | -55.1
O=C(C1CC1)N1CCc2cc(Br)cc(S(=O)(=O)N3CCOCC3)c21 | 1.05 | 0.0762 | 0.6 | 1.01 | i | 3.01* | -4.84 | -19.6
CCCC(=O)c1ccc(N2CCN(C(=O)c3ccccc3)CC2)c(F)c1 | 1.09 | -2.43 | -0.78 | 1.06 | i | 4.06* | 0.123 | -42.2
c1ccc2c(c1)CCN(c1ncnc3c1[nH]c1ccccc13)C2 | 1.55 | -3.41* | -0.43 | 1.05 | i | 5.57* | 10.2 | -24.9
CS(=O)(=O)N1CCN(CC2CC3C=CC2C3)CC1 (stereo not given) | 1.03 | -6.84* | -0.32 | 1.01 | i | 37.3* | 208* | -53
CCCc1ccc(O)c(N=Cc2cc([N+](=O)[O-])cc(OC)c2O)c1 | · | · | · | · | i | · | · | ·
CC1(C)Cc2nc3sc4c(SCC(=O)NCc5ccco5)ncnc4c3cc2CO1 | 1.14 | -0.761 | 0.03 | 1.1 | i | 0.712 | · | ·
COc1ccc(Cl)cc1NC(=O)CCN1CCN(c2ccccc2C)CC1 | 1.01 | 0.18 | -0.29 | 0.99 | i | 0.0693 | · | ·
CC1(C)Cc2nc3oc4c(N(CCO)Cc5ccccc5)ncnc4c3cc2CO1 | 2.4* | -0.466 | -0.97 | 1.02 | i | 8.13* | -12 | -20
CCO/C(C)=N/n1c2nc3ccccc3nc2c2c(=O)n(C3CCCC3)c(C)nc21 | 1.49 | -0.502 | -0.12 | 1.13 | i | 9.43* | ? | -41
Cc1cc(C)c(NC(=O)C2CCCN2CCO)c(C)c1 (stereo not given) | 1.01 | 0.223 | 0.12 | 1 | i | 2* | 1.76 | -8.93
COc1ccccc1N1CCN(C(=O)C2CC=CCC2C(=O)O)CC1 (stereo not given) | 1.03 | 0.887 | 0.12 | 0.98 | i | 0.179 | · | ·
Nc1ccc2nc(-c3ccc(Cl)cc3)[nH]c2c1 | 2.12* | -0.665 | 3.09 | 1.16 | i | -2.19* | ? | -79.5
Cc1ccc2c(c1)-c1c(cnn1CC(=O)N1CCCN(Cc3ccccc3F)C1)CO2 | 1.09 | 0.0499 | -1.81 | 1.06 | i | 3.44* | ? | -36.5
CCCNS(=O)(=O)c1ccc(CCC(=O)N2CCCCC2)cc1 | 1.02 | 1.07 | 1 | 1.01 | i | 4.79* | ? | -49
Cc1ccc(N2C(=O)[C@@H]3C(c4ccc(F)cc4)=NO[C@@H]3C2=O)cc1 | 1.11 | -0.368 | -0.18 | 1 | i | 6.65* | ? | -34.6
CC(C)c1[nH]nc2c1C(C(C)C)C(C#N)=C(N)O2 (stereo not given) | 1.03 | 0.274 | 0.67 | 0.98 | i | 0.0131 | · | ·
Cc1ccc(C2CC(C(F)(F)F)n3nc(C(=O)N4CCN(c5ccccc5)CC4)c(Cl)c3N2)cc1 (stereo not given) | · | · | · | · | i | · | · | ·
Cc1cccc(-n2c(O)c(C=NCCCN3CCOCC3)c3ccccc3c2=O)c1 | 1.15 | -0.15 | 1.17 | 1.09 | i | -0.479 | · | ·
CC(C)CCOC(=O)c1ccc(NC(=O)c2ccc([N+](=O)[O-])cc2)cc1 | · | · | · | · | i | · | · | ·
CCC(NC(=O)c1ccccc1NC(=O)c1ccco1)C(=O)O (stereo not given) | 1.05 | -0.132 | -0.37 | 1.05 | i | 0.447 | · | ·
